Holding throughout (experiment): DAPPL (digital affinity profiling via proximity ligation, sequencing); 10 mM Tris-HCl pH 7.5, 50 mM NaCl, 1 mM DTT, 4% glycerol, room temperature, 30 min; GST-TFs on glutathione beads, 16-mer random dsDNA library, 0.1% formaldehyde crosslink after washing; high values mean tight binding
Holding throughout (settings): protein: recombinant; tags: N-terminal GST; dsDNA, one strand shown

The target of one test is T1, FLI1 (Homo sapiens, UniProt Q01543 1-452).
T1 sequence: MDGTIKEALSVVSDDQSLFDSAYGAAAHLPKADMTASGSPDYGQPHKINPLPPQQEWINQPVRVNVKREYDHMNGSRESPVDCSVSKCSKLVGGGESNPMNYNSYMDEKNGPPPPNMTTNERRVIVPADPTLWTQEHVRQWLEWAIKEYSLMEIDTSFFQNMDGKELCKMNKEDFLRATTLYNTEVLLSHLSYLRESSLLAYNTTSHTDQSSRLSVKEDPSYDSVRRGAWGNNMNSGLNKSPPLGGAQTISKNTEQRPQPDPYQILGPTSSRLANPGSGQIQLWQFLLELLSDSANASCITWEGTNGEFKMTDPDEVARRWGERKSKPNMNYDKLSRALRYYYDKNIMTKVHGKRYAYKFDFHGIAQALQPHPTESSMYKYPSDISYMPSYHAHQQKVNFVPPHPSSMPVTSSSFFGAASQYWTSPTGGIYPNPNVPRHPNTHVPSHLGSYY
The method in brief: (§1)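 After expression in yeast as GST fusions, human transcription factors were bound to glutathione beads, DNA-barcoded and mixed with a tag-only sample. The pools were incubated with 200 nmole of a 16-mer random double-stranded DNA library in Tris/NaCl/DTT/glycerol buffer (30 min, room temperature), washed and crosslinked with 0.1% formaldehyde. Proximity ligation with BsaI/T4 ligase ran for 1 h at 37 °C, before PCR amplification and sequencing on an Illumina NextSeq500. Binding signal is a hexamer's read frequency for a factor divided by its frequency for the tag-only sample.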

For the next test, the target named is T2, ELK1 (Homo sapiens, UniProt P19419 1-428).
T2 sequence: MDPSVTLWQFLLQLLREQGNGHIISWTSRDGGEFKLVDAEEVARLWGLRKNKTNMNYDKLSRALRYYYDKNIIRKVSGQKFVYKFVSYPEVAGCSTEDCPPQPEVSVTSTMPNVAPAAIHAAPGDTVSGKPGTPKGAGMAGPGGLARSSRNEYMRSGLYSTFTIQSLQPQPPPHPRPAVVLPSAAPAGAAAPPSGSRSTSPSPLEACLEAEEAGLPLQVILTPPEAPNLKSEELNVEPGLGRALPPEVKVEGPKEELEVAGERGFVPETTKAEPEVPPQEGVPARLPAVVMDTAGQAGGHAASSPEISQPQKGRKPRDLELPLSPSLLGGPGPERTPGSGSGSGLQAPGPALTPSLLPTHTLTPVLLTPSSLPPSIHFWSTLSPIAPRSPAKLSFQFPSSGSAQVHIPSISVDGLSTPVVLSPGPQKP
The gist of the method: as §1

A further test addresses T3, GABPA (Homo sapiens, UniProt Q06546 1-454).
T3 sequence: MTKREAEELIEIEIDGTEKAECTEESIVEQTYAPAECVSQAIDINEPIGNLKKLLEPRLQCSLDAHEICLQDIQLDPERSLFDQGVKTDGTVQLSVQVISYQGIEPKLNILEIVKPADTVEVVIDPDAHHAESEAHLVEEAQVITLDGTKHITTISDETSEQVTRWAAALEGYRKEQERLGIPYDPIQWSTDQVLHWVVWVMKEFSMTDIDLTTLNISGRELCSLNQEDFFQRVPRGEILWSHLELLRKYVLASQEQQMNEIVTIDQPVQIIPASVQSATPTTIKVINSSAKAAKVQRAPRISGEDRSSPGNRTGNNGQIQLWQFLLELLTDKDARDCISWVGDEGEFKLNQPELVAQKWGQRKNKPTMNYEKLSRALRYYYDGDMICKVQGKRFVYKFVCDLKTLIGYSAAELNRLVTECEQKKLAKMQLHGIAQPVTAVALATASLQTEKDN
The gist of the method: as §1

In a further test the target is T4, ERG (Homo sapiens, UniProt P11308 1-479).
T4 sequence: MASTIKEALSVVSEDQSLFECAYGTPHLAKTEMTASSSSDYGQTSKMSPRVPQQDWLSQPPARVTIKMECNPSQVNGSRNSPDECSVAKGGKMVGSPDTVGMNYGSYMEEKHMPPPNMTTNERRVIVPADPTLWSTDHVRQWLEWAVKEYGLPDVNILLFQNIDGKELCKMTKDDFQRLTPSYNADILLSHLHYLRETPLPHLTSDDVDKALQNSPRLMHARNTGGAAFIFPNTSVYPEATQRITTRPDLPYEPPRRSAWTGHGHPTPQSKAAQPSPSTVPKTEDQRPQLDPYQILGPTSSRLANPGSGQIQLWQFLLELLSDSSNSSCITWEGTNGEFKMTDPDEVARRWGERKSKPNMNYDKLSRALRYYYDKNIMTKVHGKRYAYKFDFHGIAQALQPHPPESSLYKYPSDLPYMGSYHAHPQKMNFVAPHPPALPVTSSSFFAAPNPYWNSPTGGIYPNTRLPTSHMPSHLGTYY
The gist of the method:
as §1

Another test concerns the target ELF1 (Homo sapiens, UniProt P32519 1-619). The method in brief:
as §1

A further test has as its target T5, EHF (Homo sapiens, UniProt Q9NZC4 1-300).
T5 sequence: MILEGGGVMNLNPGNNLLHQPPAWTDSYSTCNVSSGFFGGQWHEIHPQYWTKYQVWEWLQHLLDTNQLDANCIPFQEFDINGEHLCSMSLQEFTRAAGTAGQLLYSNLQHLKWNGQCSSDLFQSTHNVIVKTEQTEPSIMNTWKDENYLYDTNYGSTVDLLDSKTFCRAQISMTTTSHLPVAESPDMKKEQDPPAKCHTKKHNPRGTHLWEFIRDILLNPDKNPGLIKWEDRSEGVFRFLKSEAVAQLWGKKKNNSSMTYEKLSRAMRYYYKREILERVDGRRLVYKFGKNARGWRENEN
The gist of the method:
as §1

The target of a further test is SPI1 (Homo sapiens, UniProt P17947 1-270). The method in brief: as §1
Another test deals with SPIB (Homo sapiens, UniProt Q01892 1-262). The gist of the method: as §1
Chain of SPIB (Q01892 whole entry): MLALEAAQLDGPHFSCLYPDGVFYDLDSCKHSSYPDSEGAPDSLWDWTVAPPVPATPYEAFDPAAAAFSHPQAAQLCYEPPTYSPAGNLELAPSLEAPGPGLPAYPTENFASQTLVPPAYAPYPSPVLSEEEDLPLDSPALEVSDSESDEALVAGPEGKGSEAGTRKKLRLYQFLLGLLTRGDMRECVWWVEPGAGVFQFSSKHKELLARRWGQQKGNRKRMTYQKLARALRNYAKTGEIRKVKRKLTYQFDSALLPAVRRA
Another test addresses T6, ELK3 (Homo sapiens, UniProt P41970 1-407).
T6 sequence: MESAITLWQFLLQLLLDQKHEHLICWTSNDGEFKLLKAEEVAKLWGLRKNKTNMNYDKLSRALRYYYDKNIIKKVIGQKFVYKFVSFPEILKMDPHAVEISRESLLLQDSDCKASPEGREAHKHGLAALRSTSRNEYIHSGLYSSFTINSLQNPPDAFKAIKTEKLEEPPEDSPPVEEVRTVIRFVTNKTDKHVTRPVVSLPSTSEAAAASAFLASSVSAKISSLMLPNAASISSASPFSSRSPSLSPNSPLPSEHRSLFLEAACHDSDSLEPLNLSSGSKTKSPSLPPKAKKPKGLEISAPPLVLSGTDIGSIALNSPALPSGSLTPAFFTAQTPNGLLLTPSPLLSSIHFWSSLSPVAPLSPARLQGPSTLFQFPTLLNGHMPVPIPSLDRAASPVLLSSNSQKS
The gist of the method: as §1

Chain of ELF1 (P32519 whole entry): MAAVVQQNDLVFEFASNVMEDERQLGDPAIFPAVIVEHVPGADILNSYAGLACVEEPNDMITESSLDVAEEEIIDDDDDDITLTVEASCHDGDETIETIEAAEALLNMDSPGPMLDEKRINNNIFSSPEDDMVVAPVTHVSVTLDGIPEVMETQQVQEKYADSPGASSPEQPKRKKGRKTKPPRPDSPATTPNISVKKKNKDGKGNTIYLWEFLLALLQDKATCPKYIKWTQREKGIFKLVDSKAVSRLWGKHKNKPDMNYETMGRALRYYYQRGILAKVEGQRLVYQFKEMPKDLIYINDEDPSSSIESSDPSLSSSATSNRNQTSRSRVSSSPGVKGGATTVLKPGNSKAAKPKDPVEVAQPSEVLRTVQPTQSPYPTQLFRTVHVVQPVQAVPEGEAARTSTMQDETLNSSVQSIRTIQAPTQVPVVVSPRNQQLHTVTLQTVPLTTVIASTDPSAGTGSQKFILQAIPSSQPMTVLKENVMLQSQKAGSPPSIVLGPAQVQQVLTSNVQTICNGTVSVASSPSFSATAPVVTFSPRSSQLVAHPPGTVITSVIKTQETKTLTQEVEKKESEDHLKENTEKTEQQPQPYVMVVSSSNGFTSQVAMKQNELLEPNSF

As to TGTCTT, the binding signal in the test with FLI1 is 1.29 fold enrichment (6-mer frequency, TF over GST control); with ELK1 it was 1.2 fold enrichment (6-mer frequency, TF over GST control); in the test with GABPA, 1.38 fold enrichment (6-mer frequency, TF over GST control); in the test with ERG, 1.34 fold enrichment (6-mer frequency, TF over GST control); in the test with ELF1 it was 1.35 fold enrichment (6-mer frequency, TF over GST control); with EHF it was 1.31 fold enrichment (6-mer frequency, TF over GST control). For the same sequence, the binding signal was 1.2 fold enrichment (6-mer frequency, TF over GST control) in the test with SPI1; 1.26 fold enrichment (6-mer frequency, TF over GST control) with SPIB; 1.38 fold enrichment (6-mer frequency, TF over GST control) with ELK3.

TTCCAC: the binding signal was 1.39 fold enrichment (6-mer frequency, TF over GST control) with FLI1; 1.28 fold enrichment (6-mer frequency, TF over GST control) with ELK1; 1.38 fold enrichment (6-mer frequency, TF over GST control) with GABPA; 1.4 fold enrichment (6-mer frequency, TF over GST control) with ERG; 1.45 fold enrichment (6-mer frequency, TF over GST control) with ELF1; 1.33 fold enrichment (6-mer frequency, TF over GST control) with EHF. Besides, the binding signal is 1.42 fold enrichment (6-mer frequency, TF over GST control) with SPI1; 1.35 fold enrichment (6-mer frequency, TF over GST control) with SPIB; 1.5 fold enrichment (6-mer frequency, TF over GST control) with ELK3.

With TCCTCC, the binding signal is 1.47 fold enrichment (6-mer frequency, TF over GST control) in the test with FLI1; 1.61 fold enrichment (6-mer frequency, TF over GST control) with ELK1; 1.49 fold enrichment (6-mer frequency, TF over GST control) in the test with GABPA; 1.58 fold enrichment (6-mer frequency, TF over GST control) in the test with ERG; 1.52 fold enrichment (6-mer frequency, TF over GST control) in the test with ELF1; 1.61 fold enrichment (6-mer frequency, TF over GST control) with EHF. Also, the binding signal with SPI1 is 1.68 fold enrichment (6-mer frequency, TF over GST control); with SPIB it was 1.6 fold enrichment (6-mer frequency, TF over GST control); with ELK3, 1.55 fold enrichment (6-mer frequency, TF over GST control).

In the case of ACGAAT, the binding signal with FLI1 is 1.12 fold enrichment (6-mer frequency, TF over GST control); with ELK1 it was 1.1 fold enrichment (6-mer frequency, TF over GST control); with GABPA, 1.22 fold enrichment (6-mer frequency, TF over GST control); in the test with ERG it was 1.07 fold enrichment (6-mer frequency, TF over GST control); with ELF1, 1.15 fold enrichment (6-mer frequency, TF over GST control); with EHF it was 1.13 fold enrichment (6-mer frequency, TF over GST control). Also, the binding signal with SPI1 is 1.13 fold enrichment (6-mer frequency, TF over GST control); with SPIB, 1.15 fold enrichment (6-mer frequency, TF over GST control); with ELK3 it was 1.13 fold enrichment (6-mer frequency, TF over GST control).

Regarding GCCCTT, the binding signal with FLI1 is 1.23 fold enrichment (6-mer frequency, TF over GST control); with ELK1, 1.11 fold enrichment (6-mer frequency, TF over GST control); with GABPA it was 1.18 fold enrichment (6-mer frequency, TF over GST control); in the test with ERG, 1.16 fold enrichment (6-mer frequency, TF over GST control); with ELF1, 1.25 fold enrichment (6-mer frequency, TF over GST control); with EHF, 1.19 fold enrichment (6-mer frequency, TF over GST control). The binding signal is 1.22 fold enrichment (6-mer frequency, TF over GST control) with SPI1; 1.28 fold enrichment (6-mer frequency, TF over GST control) in the test with SPIB; 1.24 fold enrichment (6-mer frequency, TF over GST control) with ELK3.

On to CCTGCT, for which the binding signal with FLI1 was 1.46 fold enrichment (6-mer frequency, TF over GST control); with ELK1, 1.72 fold enrichment (6-mer frequency, TF over GST control); in the test with GABPA, 1.46 fold enrichment (6-mer frequency, TF over GST control); with ERG, 1.65 fold enrichment (6-mer frequency, TF over GST control); with ELF1, 1.61 fold enrichment (6-mer frequency, TF over GST control); with EHF, 1.61 fold enrichment (6-mer frequency, TF over GST control). For the same sequence, the binding signal in the test with SPI1 was 1.78 fold enrichment (6-mer frequency, TF over GST control); with SPIB, 1.59 fold enrichment (6-mer frequency, TF over GST control); with ELK3 it was 1.61 fold enrichment (6-mer frequency, TF over GST control).

For CCGGCT, the binding signal is 1.75 fold enrichment (6-mer frequency, TF over GST control) in the test with FLI1; 1.62 fold enrichment (6-mer frequency, TF over GST control) in the test with ELK1; 1.65 fold enrichment (6-mer frequency, TF over GST control) with GABPA; 1.74 fold enrichment (6-mer frequency, TF over GST control) with ERG; 1.68 fold enrichment (6-mer frequency, TF over GST control) with ELF1; 1.77 fold enrichment (6-mer frequency, TF over GST control) with EHF. The binding signal with SPI1 is 1.73 fold enrichment (6-mer frequency, TF over GST control); with SPIB, 1.91 fold enrichment (6-mer frequency, TF over GST control); with ELK3, 1.62 fold enrichment (6-mer frequency, TF over GST control).

For the sequence GCTAAA, the binding signal in the test with FLI1 was 1.06 fold enrichment (6-mer frequency, TF over GST control); in the test with ELK1, 1.12 fold enrichment (6-mer frequency, TF over GST control); with GABPA it was 1.07 fold enrichment (6-mer frequency, TF over GST control); in the test with ERG, 1.07 fold enrichment (6-mer frequency, TF over GST control); with ELF1, 1.08 fold enrichment (6-mer frequency, TF over GST control); with EHF, 1.06 fold enrichment (6-mer frequency, TF over GST control). In addition, the binding signal was 1.16 fold enrichment (6-mer frequency, TF over GST control) in the test with SPI1; 1.14 fold enrichment (6-mer frequency, TF over GST control) with SPIB; 1.04 fold enrichment (6-mer frequency, TF over GST control) with ELK3.

The record behind these values is publication PMC7862700, “An all-to-all approach to the identification of sequence-specific readers for epigenetic DNA modifications on cytosine”.
